Experimental data: the supplement of paper PMC10646978
± gives the standard deviation.

Key:
Settings in all cases: modulator concentration 10 µM
[1] = system: RAW-Dual (murine macrophage reporter line); experiment: NF-kB reporter (SEAP) activity fold change vs agonist alone; higher = enhanced NF-kB activity
Outline: (§1)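 RAW-Dual murine macrophage reporter cells were plated at 50 000 per well in 384-well plates, pin-transferred compound to 10 μM final, and pre-incubated for 1 hour at 37 °C before a PRR agonist was added and the cells incubated overnight. NF-κB activity was read from supernatant SEAP with QUANTI-Blue at 620 nm absorbance, and IRF activity from Lucia luciferase with QUANTI-Luc by luminescence. Each signal was expressed as fold change by dividing by the mean agonist-only control on the same plate. Two replicate plates were averaged, with errors obtained by propagation.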

[2] = system: RAW-Dual (murine macrophage reporter line); experiment: IRF reporter (Lucia luciferase) activity fold change vs agonist alone; higher = enhanced IRF activity
Outline: as §1

[3] = system: RAW-Dual (murine macrophage reporter line); experiment: viability score (confluency relative to resting cells, overnight) (fraction); higher = more viable, active = viable (0.7 or more)
Outline: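 RAW-Dual macrophages in 384-well plates were treated overnight with compound at 10 μM final. IncuCyte imaging recorded confluency, and IncuCyte software built two confluency masks across every imaged well. The viability score expresses confluency relative to resting cells and was judged against a cutoff, which a compound met only if both masks exceeded 70% of resting cells.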

[4] = agonist: CpG ODN 1826 0.5 ug/mL

Compound	NF-kB reporter [1, 4]	NF-kB reporter ([1]; agonist: LPS 0.1 ug/mL)	NF-kB reporter ([1]; agonist: MPLA […])	IRF reporter ([2]; agonist: 3'3'-cGAMP 10 ug/mL)	IRF reporter ([2]; agonist: LPS 0.1 ug/mL)	IRF reporter ([2]; agonist: MPLA […])	viability score [3]
OCCN1CCN(CCCN2c3ccccc3Sc3ccc(Cl)cc32)CC1	1.21 ± 0.051	0.614 ± 0.069	0.894 ± 0.077	3.18 ± 0.17	1.32 ± 0.18	1.49 ± 0.42	0.907 (active)
COc1cccc2c1C(=O)c1c(O)c3c(c(O)c1C2=O)C[C@@](O)(C(=O)CO)C[C@@H]3O[C@H]1C[C@H](N)[C@@H](O)[C@H](C)O1.Cl	0.114 ± 0.0074	0.0523 ± 0.0041	0.0992 ± 0.0043	0.0174 ± 0.0046	0.0179 ± 0.0063	0.0142 ± 0.0068	0.105 (inactive)
COc1ccc(CN(CCN(C)C)c2ccccn2)cc1 [Prestw-289]	0.902 ± 0.068	1.08 ± 0.11	1.01 ± 0.026	0.976 ± 0.11	0.912 ± 0.1	0.848 ± 0.066	0.993 (active)
Cc1cc(O)c2c(c1)C(=O)c1cccc(O)c1C2=O	0.969 ± 0.08	1.08 ± 0.1	1.1 ± 0.024	0.894 ± 0.08	0.973 ± 0.1	0.953 ± 0.11	0.986 (active)
O=C1SC(=Cc2ccc([N+](=O)[O-])cc2)C(=O)N1Cc1ccccc1	0.98 ± 0.064	1.04 ± 0.069	0.951 ± 0.071	0.989 ± 0.042	1.5 ± 0.28	1.23 ± 0.12	1 (active)
CCCCSc1nnc2c(n1)OC(c1cccc(F)c1)Nc1ccc(Br)cc1-2 (configuration not stated)	1.07 ± 0.18	1.01 ± 0.078	0.951 ± 0.083	0.914 ± 0.036	1.24 ± 0.13	1.13 ± 0.12	1 (active)
CC(C)c1cc(-c2n[nH]c(=O)n2-c2ccc3c(ccn3C)c2)c(O)cc1O	0.0963 ± 0.0078	0.155 ± 0.012	0.681 ± 0.062	1.08 ± 0.059	1.22 ± 0.09	1.41 ± 0.12	0.542 (inactive)
N[C@@H]1CONC1=O	0.988 ± 0.074	0.913 ± 0.14	0.959 ± 0.037	0.929 ± 0.092	1.05 ± 0.094	1.06 ± 0.082	1 (active)
CNCC[C@H](Oc1cccc2ccccc12)c1cccs1.Cl	0.377 ± 0.037	0.925 ± 0.1	1.29 ± 0.069	1.41 ± 0.1	1.16 ± 0.18	1.24 ± 0.31	0.323 (inactive)
CCCCc1nc(C)c(CC(=S)N(C)C)c(=O)n1Cc1ccc(-c2ccccc2-c2nnn[nH]2)cc1	0.589 ± 0.025	0.273 ± 0.022	1.36 ± 0.077	0.0858 ± 0.062	3.7 ± 0.2	8.26 ± 0.79	0.139 (inactive)
O=C1CSC(=S)N1c1ccc(Cl)cc1	0.606 ± 0.049	0.665 ± 0.077	0.854 ± 0.059	0.389 ± 0.059	0.673 ± 0.03	0.869 ± 0.11	0.988 (active)
CCn1nnc2c(NCCc3c[nH]c4ccccc34)ncnc21	0.961 ± 0.042	1.09 ± 0.1	1.09 ± 0.058	0.768 ± 0.043	1.05 ± 0.15	1.11 ± 0.32	0.958 (active)
COc1ccc(CNCc2cccc(C(F)(F)F)c2)cc1	0.749 ± 0.083	1.04 ± 0.087	1.02 ± 0.045	1.12 ± 0.14	0.966 ± 0.071	1.37 ± 0.21	0.27 (inactive)
Cc1cc(=O)n(CC(=O)N2CCC(c3ccccc3F)S(=O)(=O)CC2)cn1 (configuration not stated)	1.01 ± 0.06	1.07 ± 0.084	0.953 ± 0.09	1 ± 0.063	1.12 ± 0.081	1.04 ± 0.091	1 (active)
O=C(C=Cc1ccc(-c2cccc(Cl)c2)o1)c1ccc(Cl)cc1	0.755 ± 0.085	0.746 ± 0.038	0.857 ± 0.079	0.446 ± 0.031	0.896 ± 0.058	0.724 ± 0.14	0.957 (active)
O=c1oc2ccccc2c(O)c1Cc1c(O)c2ccccc2oc1=O	1.06 ± 0.089	0.972 ± 0.061	1.03 ± 0.051	1.06 ± 0.12	0.916 ± 0.048	0.844 ± 0.07	0.997 (active)
CCCC(=O)OCOC(=O)C1=C(C)NC(C)=C(C(=O)OC)C1c1cccc(Cl)c1Cl (configuration not stated)	0.752 ± 0.068	0.888 ± 0.064	1.07 ± 0.11	0.995 ± 0.048	1.18 ± 0.14	1.16 ± 0.16	1 (active)
O=C(O)c1cc2nc(-c3ccc(Cl)c(Cl)c3)cc(C(F)(F)F)n2n1	0.958 ± 0.076	1.09 ± 0.06	0.973 ± 0.058	1.02 ± 0.031	1.66 ± 0.2	1.13 ± 0.11	1.01 (active)
COc1ccc(C(=O)CSc2nnc(NC(=O)C3CC(=O)N(c4cccc(OC)c4)C3)s2)cc1 (configuration not stated)	1.15 ± 0.066	1.11 ± 0.11	1.23 ± 0.13	0.528 ± 0.026	0.758 ± 0.059	0.708 ± 0.23	1.01 (active)
N[C@H]1CONC1=O	1.08 ± 0.13	1.06 ± 0.057	1.03 ± 0.074	1.02 ± 0.1	0.957 ± 0.039	0.949 ± 0.1	1.01 (active)
CC(=O)O.NCc1ccc(S(N)(=O)=O)cc1	1 ± 0.1	1.01 ± 0.052	0.992 ± 0.058	0.914 ± 0.065	0.96 ± 0.12	1.02 ± 0.092	1.01 (active)
COc1ccc(-c2cc3nc(C)cc(NCCN4CCOCC4)n3n2)cc1OC	1.11 ± 0.086	0.962 ± 0.076	0.976 ± 0.026	1.06 ± 0.13	0.998 ± 0.12	1.05 ± 0.22	0.997 (active)
O=C(Nc1ccc(Br)cc1)c1cccc(S(=O)(=O)NC2CCCCC2)c1	0.746 ± 0.057	0.846 ± 0.076	1.24 ± 0.035	0.527 ± 0.019	1.04 ± 0.14	1 ± 0.17	0.983 (active)
COc1cccc(C=Nc2cccc([N+](=O)[O-])c2C)c1O	0.661 ± 0.054	0.906 ± 0.066	0.978 ± 0.035	0.903 ± 0.077	0.93 ± 0.088	0.948 ± 0.17	1 (active)
C#CCN[C@@H]1CCc2ccccc21.CS(=O)(=O)O	0.992 ± 0.1	1.03 ± 0.12	1.03 ± 0.031	0.933 ± 0.087	0.913 ± 0.03	0.849 ± 0.1	0.996 (active)
CCN(CC)Cc1cc(Nc2ccnc3cc(Cl)ccc23)ccc1O.Cl.Cl	0.199 ± 0.011	0.753 ± 0.073	0.774 ± 0.046	1.19 ± 0.075	1.03 ± 0.11	1.47 ± 0.16	0.873 (active)
